According to PubChem BioAssay AID2315 (National Center for Advancing Translational Sciences (NCATS), 2010):
The campaign covered roughly 290,000 compounds. About 27,000 (9.3%) were called active. The sample holds actives, similar compounds and a random draw of the others, so the mix is not that of the screen. No stated cut-off is given here; in the data, active means inhibition mostly above about 28% (no sharp cut-off); inactive means mostly below about 43%.

Experiment: A qHTS for Small Molecule Inhibitors of Shiga Toxin; further: 0% is about no effect
Settings: Vero cells, Shiga toxin protein synthesis inhibition reporter; at 38.7 µM, hits give high values

| SMILES | inhibition |
| --- | --- |
| CCCc1nc(NCc2ccc3c(c2)OCO3)c2nnn(Cc3ccccc3Cl)c2n1 | 7.73% (inactive) |
| O=C(CCNS(=O)(=O)c1cccs1)N1CCN(c2ccc(F)cc2)CC1 | -7.67% (inactive) |
| O=C(O)c1ccccc1-c1ccccc1C(=O)Nc1nccs1 | 16.1% (inactive) |
| CCOC(=O)C1=C(C)Nc2nc3ccccc3n2C1c1cccs1 (stereo not drawn) | -8.56% (inactive) |
| C=CCC1(CC=C)CCCN1C(=O)c1cc(COc2ccc(-n3cncn3)cc2)on1 | 40.9% (inactive) |
| Cc1cccc(NC(=O)CSc2nnc(-c3ccco3)o2)c1 | -23.3% (inactive) |
| CC(=O)NCCc1nc2cc(NC(=O)c3ccccc3)ccc2n1C | 38.3% (inactive) |
| COc1ccc(NC(=O)c2cnc(NS(=O)(=O)c3ccccc3)nc2)cc1 | -13.6% (inactive) |
| COc1ccc(C(C(=O)NCC2CCCO2)N(C(=O)Cn2nnc3ccccc32)c2ccc(NC(C)=O)cc2)cc1OC (stereo not drawn) | -9.93% (inactive) |
| N#C/C(=C/c1ccc(-c2ccccc2[N+](=O)[O-])o1)C(=O)NCCN1CCCCC1 | 6.58% (inactive) |
| CCOc1cccc(/C=C/c2ccc3ccccc3n2)c1OC(C)=O | 50.8% (inactive) |
| C/C(=N\NC(=O)CC(C)C)c1c(C(F)(F)F)[nH]n(-c2nc3ccccc3s2)c1=O | 65.9% (active) |
| O=[N+]([O-])c1cc([N+](=O)[O-])c(Oc2cc(F)cc(F)c2F)cc1NN1CCCCC1 | 1.85% (inactive) |
| COc1cc(/C=C(\C#N)c2nc3ccccc3[nH]2)ccc1O | 55.7% (active) |
| CCn1c(CC(=O)Nc2ccccc2C)nnc1SCC(=O)NC1=NCCS1 | 2.84% (inactive) |
| CCOc1cccc(NC(=O)C2CCCN(S(=O)(=O)c3ccc(OC)cc3)C2)c1 (stereo not drawn) | -14.4% (inactive) |
| COc1ccc(C(=O)Nc2ccnn2C2CCN(Cc3ccncc3)CC2)cc1 | -4.63% (inactive) |
| O=C(Cn1ncc(N2CCCC2)c(Br)c1=O)c1ccc(Cl)cc1 | 37.7% (active) |
| O=C(COc1cccc(Cl)c1)NCc1ccccc1 | 15% (inactive) |
| COc1cccc2cc(/C(C)=N/NC(=O)c3ccco3)oc12 | 32.4% (inactive) |
| Cc1ccc2[nH]cc(CCNC(=O)C3CCCCC3)c2c1 | -0.198% (inactive) |
| CC(C)c1ccc(NC(=S)NC2CC3C=CC2C3)cc1 (stereo not drawn) | 81.8% (active) |
| O=C(Nc1cccn(Cc2ccccc2Cl)c1=O)NC1CCCCC1 | 33% (inactive) |
| CC(=NC1CCN(Cc2ccccc2)CC1)c1c(O)[nH]c(=O)[nH]c1=O | 21% (inactive) |

| SMILES | inhibition |
| --- | --- |
| COc1ccccc1CNC(=O)c1ccc(CS(=O)(=O)c2ccccc2)o1 | 2.09% (inactive) |
| O=C(NCC1CCCO1)c1cc2c([nH]c3ccccc32)c(-c2ccc(F)cc2)n1 (stereo not drawn) | -7.75% (inactive) |
| Cc1c(C(=O)NCC(c2ccco2)N2CCCC2)oc2ccc(Cl)cc12 (stereo not drawn) | 49.7% (inactive) |
| CCC1CCCCN1C(=O)CSc1nc2c(c(=O)n1C)SC(C)C2 (stereo not drawn) | -5.97% (inactive) |
| Cc1cccc(N2CCN(Cc3nc(C4CC4)no3)CC2)n1 | 18.6% (inactive) |
| COc1ccc(CN2CC(C(=O)NCCc3ccc(Cl)cc3)CC2=O)cc1 (stereo not drawn) | -11.7% (inactive) |
| COc1ccc(OC)c(C(C)NC(=S)Nc2ccc(S(=O)(=O)Nc3ncccn3)cc2)c1 (stereo not drawn) | -14% (inactive) |
| CCn1c2ccccc2c2cc(NC(=O)COC(=O)c3ccccc3Br)ccc21 | -4.15% (inactive) |
| Cc1ccc(NC(=O)c2cccs2)cc1S(=O)(=O)N(C)C | 30% (inactive) |
| Cc1cc(C)cc(NC(=O)NC2CCCCCCC2)c1 | 14.2% (inactive) |
| C/C(N)=C(/C#N)C(=O)COC(=O)C1=NN(c2ccccc2)C(=O)CC1 | -13.8% (inactive) |
| CCC(C)(C)NC(=O)C(c1ccc(O)cc1)N(Cc1ccco1)C(=O)CCC(=O)Nc1ccccn1 (stereo not drawn) | -12.1% (inactive) |
| COC(=O)c1ccc(CSc2nncn2C)cc1 | 177% (active) |
| Cn1c(CO)cnc1SCc1ccccc1 | 65.8% (active) |
| N#Cc1c(-c2ccccc2)c(-c2ccccc2)n[nH]c1=O | -6.49% (inactive) |
| O=C(c1ccc2c(c1)OCO2)N1CCOCC1 | 1.95% (inactive) |
| COc1cc(C)cc(CN2CCC(Cc3ccccc3)CC2)c1O | -4.61% (inactive) |
| Cc1ccc(C)c(NC(=O)c2ccc3nccnc3c2)c1 | 19.7% (inactive) |
| O=C(Nc1ccc(CSc2ccccc2)cc1)c1ccc(CN2CCOCC2)cc1 | 7.03% (inactive) |
| O=c1ccc(-c2ccc(S(=O)(=O)Nc3ccccc3)o2)n[nH]1 | -5.64% (inactive) |
| COC(=O)CCC(=O)N1CCCC(CO)(Cc2ccccc2)C1 (stereo not drawn) | 110% (active) |
| COc1ccc(CNC(=O)COc2cccnc2[N+](=O)[O-])cc1 | -2.63% (inactive) |
| Clc1cccc(Cl)c1OCCOCCNCc1ccccc1 | 1.14% (inactive) |
| O=C(NC(=S)NC1CCS(=O)(=O)C1)c1cccc([N+](=O)[O-])c1 (stereo not drawn) | -10.3% (inactive) |

| SMILES | inhibition |
| --- | --- |
| Nc1cc(N)nc(SCc2ccc(Cl)cc2)n1 | 17.1% (inactive) |
| Cc1ccc(C(=O)CSc2nc3ccccc3c(=O)n2N)o1 | 77.2% (inactive) |
| O=C(N/N=C/c1ccc(OCc2ccccc2)cc1)c1ccc(O)cc1 | 51.1% (inactive) |
| COc1ccc2c(c1OC)C(=O)OC2c1c(O)nc(SC)n(-c2ccccc2)c1=O (stereo not drawn) | -8.28% (inactive) |
| Cc1cc(C)c(C(=O)CSc2nc(C)cc(=O)[nH]2)c(C)c1 | -13.9% (inactive) |
| Cc1cccc(N=Nc2c(O)[nH]c3ccc(F)cc23)c1 | 143% (active) |
| N#C/C(=C1\CCCN1)c1nc(-c2ccccc2)cs1 | 76.5% (active) |
| O=C1CC(c2ccccc2)=NN1c1ccc([N+](=O)[O-])cc1 | 55% (active) |
| COc1ccccc1CCCNC(=O)C1CCC(=O)N(CCN2CCOCC2)C1 (stereo not drawn) | -25.5% (inactive) |
| CN(C)c1ccc(N/C=C/C(=O)C(F)(F)F)cc1 | 71.1% (inactive) |
| Cc1cc(NC(=O)c2ccccc2C)no1 | 55.6% (active) |
| CCCCn1c(N)c(N(CCOC)C(=O)c2oc3ccc(OC)cc3c2C)c(=O)[nH]c1=O | -5% (inactive) |
| Cc1ccc(S(=O)(=O)N2CCN(C)CC2)cc1C(=O)NC1CCCCC1 | -5.78% (inactive) |
| COC(=O)COc1ccc2c(c1C)O/C(=C\c1ccco1)C2=O | 15% (inactive) |
| COCCNC(=O)c1ccc(S(=O)(=O)c2ccc(Cl)cc2)c(NC(C)=O)c1 | -11.4% (inactive) |
| CSc1nnc(NC(=O)c2nc(S(=O)(=O)Cc3ccc(C)cc3)ncc2Cl)s1 | 85.5% (active) |
| CCOC(=O)N1CCN(C(=O)CNC(=O)Cc2ccc(Cl)cc2)CC1 | -2.93% (inactive) |
| Cc1cc(=O)[nH]c(SCC(=O)N2c3ccccc3CC2C)n1 (stereo not drawn) | -7.96% (inactive) |
| COc1ccc(C(=O)COC(=O)Cn2cnc3c2c(=O)n(C)c(=O)n3C)c(OC)c1 | -5.14% (inactive) |
| COc1ccccc1N1CCN(C(=O)CSc2nnc(-c3ccoc3C)o2)CC1 | 31.6% (inactive) |
| O=C(N/C(=C/c1ccc(Cl)cc1)C(=O)N1CCCCC1)c1ccco1 | 5.11% (inactive) |
| O=C(COC(=O)c1ccc(F)cc1)NCCCc1ccccc1 | -1.67% (inactive) |
| Cc1ccc(-c2cc(C(=O)N/N=C/C=C/c3ccco3)c3ccccc3n2)cc1C | 92.8% (inactive) |
| CN(C(=O)CSc1nncc2ccccc12)C1CCCCC1 | 69.8% (active) |

| SMILES | inhibition |
| --- | --- |
| O=C(Cc1ccc(Br)cc1)N1CCN(c2ccccn2)CC1 | 45.9% (active) |
| Cc1ccccc1-c1nnn(CC(=O)c2ccc(S(=O)(=O)N3CCCC3)cc2)n1 | -5.14% (inactive) |
| CCN(CC(=O)NCc1ccco1)S(=O)(=O)c1ccc(F)cc1 | -12.2% (inactive) |
| Cc1ccc(C(=O)CNc2ccc(F)cc2)cc1 | 45.5% (active) |
| COc1ccc(NC(C(=O)Nc2cccc(C(C)=O)c2)c2ccccc2)cc1 (stereo not drawn) | 27.6% (active) |
| COC(=O)c1cccc(N(CC(=O)NCC2CCCO2)C(=O)CCC(=O)Nc2cc(C)on2)c1 (stereo not drawn) | -11.3% (inactive) |
| COc1ccc(NC(=O)CCCN2C(=O)C(c3ccccc3)Oc3cccnc32)cc1 (stereo not drawn) | -5.94% (inactive) |
| CC(C(=O)NCCc1ccc(S(N)(=O)=O)cc1)N1C(=O)CC(C)(C)Sc2ccccc21 (stereo not drawn) | -10.5% (inactive) |
| CCN(CC)CCn1cnc2c1c(=O)[nH]c(=O)n2Cc1ccccc1 | -12.7% (inactive) |
| Cc1cc(O)c(C(=O)/C=C/c2c(F)c(F)c(F)c(F)c2F)c(=O)o1 | 68.6% (active) |
| COc1ccc(C(=O)Nc2ccccc2C(=O)N/N=C/c2ccc(O)c(OC)c2)cc1 | -21.6% (inactive) |
| O=C(Cc1c(Cl)cccc1Cl)NC1CC1 | -3.23% (inactive) |
| CCC(Oc1ccccc1C)C(=O)Nc1ccc(S(=O)(=O)Nc2cc(C)on2)cc1 (stereo not drawn) | -4.41% (inactive) |
| COc1ccc(CSc2nnnn2-c2ccc(C(=O)O)cc2)cc1 | -2.72% (inactive) |
| Cc1cc(C)cc(NC(=O)C2CCCN2S(=O)(=O)c2cccc3cccnc23)c1 (stereo not drawn) | -0.303% (inactive) |
| COCCC(=O)N1CCC(Oc2ccc(C(=O)NCc3ccon3)cc2)CC1 | -10.3% (inactive) |
| CCOC(=O)Cc1csc(SCC(=O)NC(C)C23CC4CC(CC(C4)C2)C3)n1 (stereo not drawn) | 3.03% (inactive) |
| O=C(Nc1ccccc1)Nc1nc2ccccc2s1 | 106% (active) |
| Cn1c(=O)c2c(nc(OCc3cccnc3)n2Cc2ccccc2)n(C)c1=O | 39.2% (active) |
| CN(C)C(=S)Nc1ccc(Br)cc1Cl | 23.8% (inactive) |
| C=CCSc1nc2c(c(=O)[nH]c(=O)n2C)n1Cc1ccccc1 | -6.62% (inactive) |
